Compounds without any hit were thinned out: in the full panel of roughly 79,000, 15% have a hit. The source made the active and inactive calls. No stated cut-off is given here; in the data, active means growth inhibition above about 70%; inactive means the rest.
Key:
[1] = NCI Yeast Anticancer Drug Screen. Data for the rad52 strain (AID 147);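 further: 0% = growth of vehicle-treated control cultures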; conditions: S. cerevisiae rad52 mutant growth inhibition, stronger effect = higher value
Procedure, shortened: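 Yeast strain carrying a DNA damage repair alteration was exposed to test compounds. Growth inhibition was measured relative to vehicle-treated controls.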

[2] = NCI Yeast Anticancer Drug Screen. Data for the rad50EPP+ strain (AID 151);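 further: 0% = growth of vehicle-treated control cultures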; conditions: S. cerevisiae rad50 mutant strain, stronger effect = higher value
Procedure, shortened: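 Yeast strain carrying rad50 alteration (rad50EPP+) exposed to compounds; growth inhibition measured relative to vehicle-treated controls.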

[3] = NCI Yeast Anticancer Drug Screen. Data for the mgt1 strain (AID 153); conditions: S. cerevisiae mgt1 mutant growth inhibition, stronger effect = higher value
Procedure, shortened: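 Yeast mgt1 strain (DNA repair/cell-cycle alteration panel) exposed to compounds; growth inhibition measured relative to vehicle-treated controls.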

[4] = NCI Yeast Anticancer Drug Screen. Data for the rad50 strain (AID 155);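 further: 0% = growth of vehicle-only cultures of the same strain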; conditions: S. cerevisiae rad50 strain growth inhibition, stronger effect = higher value
Procedure, shortened: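 Cells are treated with compound, grown, and their growth is then scored against vehicle-only cultures of the same repair-deficient yeast strain.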

[5] = NCI Yeast Anticancer Drug Screen. Data for the mec2-1 strain (AID 157); conditions: S. cerevisiae mec2-1 strain, stronger effect = higher value
Procedure, shortened: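 mec2-1 yeast strain, carrying an alteration in DNA damage repair or cell cycle control, was exposed to compounds; growth inhibition was measured relative to vehicle-treated controls.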

[6] = NCI Yeast Anticancer Drug Screen. Data for the rad14 strain (AID 159);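 further: 0% = growth of vehicle-treated control cultures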; conditions: S. cerevisiae rad14 strain growth inhibition, stronger effect = higher value
Procedure, shortened: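 Readout: yeast growth inhibition, referenced to vehicle-only cultures. Strain bears a defined alteration in DNA damage repair.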

[7] = NCI Yeast Anticancer Drug Screen. Data for the sgs1 mgt1 strain (AID 161);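 further: 0% = growth of cultures given vehicle only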; conditions: S. cerevisiae sgs1 mgt1 strain, stronger effect = higher value
Procedure, shortened: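 Yeast cells carrying a defined DNA-repair defect were exposed to test compounds. Growth inhibition was measured relative to vehicle-treated controls.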

[8] = NCI Yeast Anticancer Drug Screen. Data for the CLN2oe strain (AID 163);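 further: 0% = growth of vehicle-only control cultures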; conditions: S. cerevisiae CLN2oe strain, stronger effect = higher value
Procedure, shortened: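 Yeast cells carrying a defined cell-cycle control alteration were exposed to test compounds. Growth inhibition was scored against vehicle-treated control cultures.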

[9] = NCI Yeast Anticancer Drug Screen. Data for the cln2 rad14 strain (AID 165);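 further: 0% = growth equal to vehicle treated cultures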; conditions: S. cerevisiae cln2 rad14 strain, stronger effect = higher value
Procedure, shortened: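 Yeast carrying cln2 and rad14 alterations (cell cycle control and DNA damage repair) were exposed to compounds. Growth inhibition was measured against vehicle-treated controls.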

[10] = NCI Yeast Anticancer Drug Screen. Data for the bub3 strain (AID 167); conditions: S. cerevisiae bub3 mutant strain, stronger effect = higher value
Procedure, shortened: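 Part of a panel of yeast mutants defective in DNA damage repair or cell cycle regulation. Each strain is grown with compound, and inhibition is calculated relative to solvent-treated cultures.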

[11] = NCI Yeast Anticancer Drug Screen. Data for the wt2 strain (AID 169);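 further: 0% = growth of vehicle-treated yeast cultures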; conditions: S. cerevisiae wt2 strain growth inhibition, stronger effect = higher value
Procedure, shortened: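 Yeast cells were exposed to test compounds, and growth inhibition was measured relative to vehicle-treated controls.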

[12] = NCI Yeast Anticancer Drug Screen. Data for the mlh1 strain (AID 171);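 further: 0% = growth of vehicle-treated control cultures of the same strain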; conditions: S. cerevisiae mlh1 strain growth inhibition, stronger effect = higher value
Procedure, shortened: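 Yeast carrying a defined genetic alteration in DNA damage repair or cell cycle control were exposed to test compounds. Growth inhibition was measured relative to vehicle-treated controls.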

[13] = NCI Yeast Anticancer Drug Screen. Data for the sgs1 strain (AID 173);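 further: 0% = growth of vehicle-only control cultures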; conditions: S. cerevisiae sgs1 mutant, stronger effect = higher value
Procedure, shortened: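 Yeast mutant strains carrying defined defects in DNA damage repair or cell cycle control were exposed to test compounds. Growth inhibition was scored against vehicle-treated controls.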

[14] = NCI Yeast Anticancer Drug Screen. Data for the mlh1 rad18 strain (AID 175); conditions: S. cerevisiae mlh1 rad18 strain growth inhibition, stronger effect = higher value
Procedure, shortened: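 Growth inhibition of the yeast strain was measured after compound exposure and expressed relative to vehicle-treated controls. The strain carries defined defects in DNA damage repair.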

[15] = NCI Yeast Anticancer Drug Screen. Data for the rad18 strain (AID 177); conditions: S. cerevisiae rad18 mutant growth inhibition, stronger effect = higher value
Procedure, shortened: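 Yeast carrying a defined DNA damage repair alteration were exposed to compounds. Growth inhibition was expressed relative to vehicle-treated controls.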

[16] = NCI Yeast Anticancer Drug Screen. Data for the wt1 strain (AID 149);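 further: 0% = growth of vehicle-treated wt1 cultures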; conditions: S. cerevisiae wt1 strain (SPY 50644) growth inhibition, stronger effect = higher value
Procedure, shortened: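 The wt1 strain was treated with compounds, and growth was compared with vehicle-treated cultures to give inhibition.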

[17] = at 5.0 µM (retest, dose inferred, filed as 0.5)
[18] = at 50.0 µM (retest, dose inferred, filed as 5.0)

Measured: growth inhibition

CCCCS(=O)(=O)Nc1ccc(Nc2c3ccccc3nc3ccccc23)c(OC)c1
active: [1]; at 3.7 µM 80% | [1]; at 11.0 µM 90% | [1]; at 33.0 µM 93% | [1]; at 100.0 µM 96% | [2]; at 100.0 µM 81% | [3]; at 100.0 µM 96% | [4]; at 3.7 µM 78% | [4]; [17] 86% | [4]; at 11.0 µM 89% | [4]; at 33.0 µM 94% | [4]; [18] 98% | [4]; at 100.0 µM 96% | [5]; at 33.0 µM 91% | [5]; [18] 98% | [5]; at 100.0 µM 98% | [6]; at 33.0 µM 79% | [6]; at 100.0 µM 96% | [7]; [18] 99% | [7]; at 50.0 µM 84% | [8]; at 33.0 µM 72% | [8]; at 100.0 µM 91% | [9]; [18] 95% | [9]; at 50.0 µM 77% | [10]; [18] 96% | [10]; at 50.0 µM 76.9% | [10]; at 100.0 µM 96% | [11]; at 100.0 µM 93% | [12]; at 33.0 µM 73% | [12]; at 100.0 µM 97% | [13]; at 33.0 µM 79% | [13]; at 100.0 µM 97% | [14]; [17] 78% | [14]; [18] 97% | [14]; at 50.0 µM 84% | [15]; at 33.0 µM 78% | [15]; at 100.0 µM 96%
inactive: [1]; at 1.2 µM 54% | [2]; at 1.2 µM -20% | [2]; at 3.7 µM -11% | [2]; at 11.0 µM 10% | [2]; at 33.0 µM 53% | [3]; at 1.2 µM -49% | [3]; at 3.7 µM -46% | [3]; at 11.0 µM -33% | [3]; at 33.0 µM 64% | [4]; at 1.2 µM 39% | [4]; at 50.0 µM 45% | [5]; at 1.2 µM -29% | [5]; at 3.7 µM -9% | [5]; [17] 15% | [5]; at 11.0 µM 37% | [5]; at 50.0 µM 47.5% | [6]; at 1.2 µM -31% | [6]; at 3.7 µM -25% | [6]; at 11.0 µM -9% | [7]; [17] 44% | [8]; at 1.2 µM 10% | [8]; at 3.7 µM 3% | [8]; at 11.0 µM 6% | [9]; [17] 25% | [10]; at 1.2 µM -53% | [10]; at 3.7 µM -63% | [10]; [17] 43% | [10]; at 11.0 µM -35% | [10]; at 33.0 µM 60% | [11]; at 1.2 µM -13% | [11]; at 3.7 µM -22% | [11]; at 11.0 µM -13% | [11]; at 33.0 µM 41% | [12]; at 1.2 µM -58% | [12]; at 3.7 µM -43% | [12]; at 11.0 µM -29% | [13]; at 1.2 µM 1% | [13]; at 3.7 µM 3% | [13]; at 11.0 µM 20% | [15]; at 1.2 µM -14% | [15]; at 3.7 µM -15% | [15]; at 11.0 µM 0%

Cc1cccc(/C=N/NC(=S)NC2CCCCC2)n1
active: [4]; [18] 77% | [7]; at 50.0 µM 70.8% | [10]; [18] 79% | [10]; at 50.0 µM 72.7%
inactive: [1]; at 1.2 µM -8% | [1]; at 3.7 µM -9% | [1]; at 11.0 µM -8% | [1]; at 33.0 µM 9% | [1]; at 100.0 µM 6% | [16]; at 1.2 µM -7% | [16]; at 3.7 µM -6% | [16]; at 11.0 µM -4% | [16]; at 33.0 µM 10% | [16]; at 100.0 µM 6% | [3]; at 1.2 µM -5% | [3]; at 3.7 µM -8% | [3]; at 11.0 µM 19% | [3]; at 33.0 µM 20% | [3]; at 100.0 µM 21% | [4]; at 1.2 µM -7% | [4]; at 3.7 µM -9% | [4]; [17] -32% | [4]; at 11.0 µM -33% | [4]; at 33.0 µM 13% | [4]; at 50.0 µM 39.5% | [4]; at 100.0 µM 7% | [5]; at 1.2 µM 1% | [5]; at 3.7 µM -6% | [5]; [17] -23% | [5]; at 11.0 µM -5% | [5]; at 33.0 µM 11% | [5]; [18] 64% | [5]; at 50.0 µM 54.8% | [5]; at 100.0 µM 8% | [7]; [17] -25% | [7]; [18] 51% | [8]; at 1.2 µM -14% | [8]; at 3.7 µM -17% | [8]; at 11.0 µM -23% | [8]; at 33.0 µM 18% | [8]; at 100.0 µM 12% | [9]; [17] -24% | [9]; [18] 20% | [9]; at 50.0 µM 40.6% | [10]; at 1.2 µM -6% | [10]; at 3.7 µM -3% | [10]; [17] -30% | [10]; at 11.0 µM 16% | [10]; at 33.0 µM 32% | [10]; at 100.0 µM 20% | [11]; at 1.2 µM -4% | [11]; at 3.7 µM -4% | [11]; at 11.0 µM 1% | [11]; at 33.0 µM 26% | [11]; at 100.0 µM 18% | [12]; at 1.2 µM -6% | [12]; at 3.7 µM -4% | [12]; at 11.0 µM -3% | [12]; at 33.0 µM 12% | [12]; at 100.0 µM 8% | [13]; at 1.2 µM -3% | [13]; at 3.7 µM -2% | [13]; at 11.0 µM 9% | [13]; at 33.0 µM 40% | [13]; at 100.0 µM 29% | [14]; [17] -19% | [14]; [18] 55% | [14]; at 50.0 µM 62.5% | [15]; at 1.2 µM -5% | [15]; at 3.7 µM -4% | [15]; at 11.0 µM 3% | [15]; at 33.0 µM 20% | [15]; at 100.0 µM 19%

— PubChem BioAssay (NCI)
